Hits are enriched below; roughly 3.2% of the tested compounds scored in any of these assays.
SSB-PriA inh – K. pneumoniae PriA-SSBct interaction inhibition. AlphaScreen SSBct-PriA binding, biotinylated peptide. inhibition, % at 33 µM. hit rate 0.6% among 430,000; in the data active means inhibition mostly above about 37%, no sharp cut-off; inactive means mostly below about 20%;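 further: plate controls were negative control peptide for no effect and reference peptide for full effect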
FBA Mtb inh – inhibits M. tuberculosis FBA enzyme; purified M. tuberculosis FBA, fluorescence read-out; inhibition, % at 1 µM; hit rate 2.3% among 360,000; AID 588726;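 further: 0% = vehicle and 100% = reference inhibitor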
GDH-TPI counter-1 – inhibits GDH-TPI coupling enzymes, artifact for Mtb FBA screen; inhibition, % at 4.8 µM; GDH-TPI coupled enzyme counterscreen, NADH absorbance; hit rate 1.2% among 360,000; in the data active means inhibition above about 30%;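 further: 0% = DMSO wells and 100% = wells lacking the enzyme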
Rv3671c inh – inhibits the M. tuberculosis serine protease Rv3671c. hit rate 0.048% among 320,000. P9WHR9. inhibition, % at 5.96 µM; in the data active means inhibition above about 38%;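 further: extracellular domain of Rv3671c used as enzyme; 0% = enzyme with DMSO and 100% = no enzyme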
Target sequence (P9WHR9 whole entry, looked up, the tested form may be a part): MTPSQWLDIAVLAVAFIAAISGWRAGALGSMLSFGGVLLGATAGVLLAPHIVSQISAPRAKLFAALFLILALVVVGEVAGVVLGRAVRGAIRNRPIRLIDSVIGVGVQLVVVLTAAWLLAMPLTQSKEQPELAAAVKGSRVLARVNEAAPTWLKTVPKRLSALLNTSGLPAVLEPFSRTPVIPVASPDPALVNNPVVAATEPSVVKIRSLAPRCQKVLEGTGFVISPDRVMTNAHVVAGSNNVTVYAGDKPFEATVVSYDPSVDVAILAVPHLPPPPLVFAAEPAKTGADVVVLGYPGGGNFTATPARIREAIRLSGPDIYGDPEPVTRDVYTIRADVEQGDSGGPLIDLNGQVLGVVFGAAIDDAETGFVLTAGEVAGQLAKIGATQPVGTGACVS
Mtb bLac sens – beta-lactam sensitization of Mtb H37Rv; M. tuberculosis H37Rv growth with meropenem, percent inhibition; inhibition, % at 25 µM; hit rate 0.27% among 330,000; AID 434955; call rule not given here;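 further: growth measured after seven days incubation then overnight dye step; 0% = bacteria only wells and 100% = bacteria with antibiotic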
Mtb UGM inh – Mtb UDP-galactopyranose mutase inhibition; hit rate 0.06% among 320,000; purified UGM, fluorescence polarization probe displacement; inhibition, % at 10 µM; P9WIQ1; in the data active means inhibition above about 10%, passing the limit was not always enough
Mtb FBA inh conf – Mtb FBA inhibition, confirmed | hit rate 78% among 5,600 | inhibition, % at 1 µM | shares compounds with FBA Mtb inh | purified M. tuberculosis FBA, fluorescence read-out;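 further: 0% = vehicle wells and 100% = reference inhibitor wells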
GDH-TPI counter-2 – inhibits GDH-TPI coupling enzymes, flagging Mtb FBA hits; shares compounds with FBA Mtb inh; GDH-TPI coupled enzyme counterscreen, fluorescence; inhibition, % at 1 µM; hit rate 81% among 5,600; AID 652141; in the data active means inhibition above about 10%
* hit, by the source's call; . = no result given; + = active, no number. Unless noted, no stated cut-off is given here; in the data, active means inhibition above about 27%; inactive means the rest.

SMILES	SSB-PriA inh	FBA Mtb inh	GDH-TPI counter-1	Rv3671c inh	Mtb bLac sens	Mtb UGM inh	Mtb FBA inh conf	GDH-TPI counter-2
O=C(c1ccc(N2CCCCC2)nn1)N1CCN(c2ccc(C(F)(F)F)cn2)CC1	2	.	.	.	.	.	.	.
O=C(NCc1cccnc1-c1cccs1)NC(c1ccccc1)c1ccccc1	-7	.	.	.	.	.	.	.
O=C1c2ccccc2NC(c2cccs2)N1NS(=O)(=O)c1ccccc1 (stereo not drawn)	-11	10	6	-2	-2	-1	.	.
Cc1ccc(OCCNC(=O)c2ccccc2N)cc1	-6	49*	2	-4	3	4	+	191*
CSc1nnc(-c2sc(-c3ccccc3)nc2C)n1C	-14	54*	12	1	0	-2	10	6
COC(=O)c1ccc2cc(C)cc(C)c2n1	.	59*	.	.	.	.	12	15*
